# Assay outcomes: PubChem BioAssay, National Center for Advancing Translational Sciences (NCATS)
# The list is not random: actives were taken first. Their share in the collection is about 1.1%.
# SARS PLpro yeast: inhibitors of SARS-CoV papain-like protease in yeast; S. cerevisiae expressing SARS-CoV PLpro, growth rescue; Potency, µM (series often up to 32.9 µM), for the others: top-dose activity, positive = growth rescue, usual class: activators; hit rate 0.19% among 330,000; calls by dose curve; also: 0% is about no effect; nearly all actives have a fitted effect of over 55% in size
# AmpC no deterg: blocks E. coli AmpC beta-lactamase in detergent-free assay; P00811; AmpC nitrocefin hydrolysis, absorbance 480 nm, 0.0001% Triton; Potency, µM (series often up to 57.1 µM), without a hit: at the top dose activity change, negative = inhibition, usual class: inhibitors; hit rate 0.52% among 330,000; AID 485341;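 also: plate controls were no compound for no effect and no enzyme for full effect; nearly all actives have a fitted effect of over 20% in size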
#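 20 mM phosphate pH 7.0 + 0.01% (detergent screen) or 0.0001% Triton X-100; 5.3 nM AmpC reagent; cpd preinc 15 min RT; nitrocefin (800 uM stock) to start; A480 q20 s × 4 min; Activity was normalised to no-enzyme and no-compound control wells.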
# Giardia FBPA inh-1: inhibitors of Giardia lamblia fructose-1,6-bisphosphate aldolase | A8B2U2 | purified Giardia FBPA | Potency, µM (top dose mostly 59.6 µM), for the others: at the top dose activity, negative = inhibition, actives largely listed as inhibitors | hit rate 0.71% among 290,000; also: % is scaled to controls: 0 for no effect and ±100 for the full control effect; nearly all actives have a fitted effect of over 55% in size
# Target sequence (A8B2U2 whole entry, looked up): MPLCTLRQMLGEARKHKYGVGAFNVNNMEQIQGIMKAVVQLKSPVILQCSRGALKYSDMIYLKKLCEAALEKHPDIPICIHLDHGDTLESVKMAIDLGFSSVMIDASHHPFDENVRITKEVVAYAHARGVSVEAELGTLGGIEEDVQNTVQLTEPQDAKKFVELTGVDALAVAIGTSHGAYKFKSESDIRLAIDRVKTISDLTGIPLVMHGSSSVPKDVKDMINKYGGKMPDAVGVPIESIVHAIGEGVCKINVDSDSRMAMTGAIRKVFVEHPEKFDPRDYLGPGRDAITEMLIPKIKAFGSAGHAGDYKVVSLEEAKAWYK
#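 Giardia FBPA (40 nM reagent) was preincubated 10 min at RT with compound (up to 57.5 uM final), then substrate plus GAPDH/TPI/NAD/arsenate coupling system with diaphorase/resazurin was added; resorufin fluorescence (525/598 nm) was read after 20 min.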
# AmpC detergent: blocks E. coli AmpC beta-lactamase in detergent assay; P00811; AmpC hydrolysis of nitrocefin, absorbance 480 nm, 0.01% Triton; Potency, µM (titrated, usually from 114 µM), inactives show top-dose activity change, negative = inhibition, usual class: inhibitors; hit rate 0.041% among 370,000; AID 485294;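 also: 0% = no-compound wells and -100% = no-enzyme wells; nearly all actives have a fitted effect of over 25% in size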
#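 AmpC (5.3 nM in the dispensed reagent) in 20 mM phosphate pH 7.0 with 0.01% (detergent screen) or 0.0001% Triton X-100 was preincubated with compounds for 15 min at room temperature. Nitrocefin was then added from an 800 uM solution, and hydrolysis was followed at 480 nm.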
# Giardia growth: blocks growth of Giardia lamblia trophozoites. hit rate 5% among 1,500. shares compounds with Giardia FBPA inh-1. Potency, µM (doses to about 57.5 µM), for inactives: at the top dose activity change, negative = inhibition, actives largely listed as inhibitors. Giardia lamblia trophozoite growth inhibition;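 also: trophozoites exposed to compound for 48 h at 37 °C; % is scaled to controls: 0 for no effect and ±100 for the full control effect; nearly all actives have a fitted effect of over 70% in size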
# Mammalian tox: mammalian cytotoxicity of Giardia aldolase inhibitor hits; hit rate 4% among 1,500; mammalian cell viability counter-screen, qHTS; Potency, µM (doses to about 57.5 µM), inactives show at the top dose viability change, negative = toxicity, actives largely listed as inhibitors; shares compounds with Giardia FBPA inh-1;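 also: Chinese hamster ovary cells used as mammalian cytotoxicity surrogate; viability measured as cellular ATP by luminescence; compound exposure lasted 48 h before reading; % is scaled to controls: 0 for no effect and ±100 for the full control effect; nearly all actives have a fitted effect of over 60% in size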
# Giardia FBPA inh-2: confirmation of Giardia fructose-bisphosphate aldolase inhibitors | shares compounds with Giardia FBPA inh-1 | purified Giardia aldolase enzyme activity, qHTS | Potency, µM (doses to about 57.5 µM), inactives show top-dose activity change, negative = inhibition, hits mostly inhibitors | hit rate 5% among 1,500 | AID 2787; also: % is scaled to controls: 0 for no effect and ±100 for the full control effect; nearly all actives have a fitted effect of over 45% in size
# Rabbit aldolase: selectivity test for Giardia aldolase inhibitors: rabbit aldolase; shares compounds with Giardia FBPA inh-1; Rabbit muscle FBPA enzyme inhibition, selectivity counter-screen; Potency, µM (titrated, usually from 57.5 µM), for inactives: at the top dose activity, negative = inhibition, usual class: inhibitors; hit rate 4% among 1,500; also: % is scaled to controls: 0 for no effect and ±100 for the full control effect; nearly all actives have a fitted effect of over 60% in size
# GAPDH counter: counter-screen for Giardia aldolase inhibitors: GAPDH coupling enzyme; shares compounds with Giardia FBPA inh-1; GAPDH coupling enzyme counterscreen, biochemical, qHTS; Potency, µM (top dose mostly 57.5 µM), for the others: at the top dose activity change, negative = inhibition, usual class: inhibitors; hit rate 6% among 1,500; also: % is scaled to controls: 0 for no effect and ±100 for the full control effect; nearly all actives have a fitted effect of over 55% in size
# * hit, by the source's call; ? = inconclusive; . = not tested or not shown; [ ] = remark or other dose. Unless noted, calls follow the shape of the dose curve; as a rule, active = well fitted curve in the direction sought with a large enough effect; inconclusive = small, poorly fitted or top-dose-only effect, or another doubt; inactive = no such curve, though single readings can be large; an effect the other way counts as inactive or inconclusive. Potency is read from the fitted curve at half-maximal effect.
SMILES,SARS PLpro yeast,AmpC no deterg,Giardia FBPA inh-1,AmpC detergent,Giardia growth,Mammalian tox,Giardia FBPA inh-2,Rabbit aldolase,GAPDH counter
O=Nc1onc(-c2ccc([N+](=O)[O-])cc2)c1NO,-2%,-34%,14µM*,7%,?,1%,-14%,-4%,16%
CCc1ccc(NC(=O)C(=O)NCC(c2cccnc2)N2CCN(Cc3ccccc3)CC2)cc1 (configuration not stated),.,.,.,-7%,.,.,.,.,.
COC(=O)c1c(-c2cccs2)csc1NC(=O)c1cc(OC)cc(OC)c1,.,.,.,19%,.,.,.,.,.
Cc1cc(=O)c2c(O)c(O)ccc2o1,4%,-17%,10µM*,-1%,63%,11%,?,?,?
Cc1c(C(=O)O)c(O)cc2c1C(=O)c1c(O)c([C@@H]3O[C@H](CO)[C@@H](O)[C@H](O)[C@H]3O)c(O)c(O)c1C2=O,-4%,-11%,.,.,.,.,.,.,.
N#Cc1ccc(CS(=O)(=O)c2nc3ccccc3s2)cc1,.,.,-2%,.,.,.,.,.,.
CCOc1ccccc1NC(=O)Cn1c(=O)nc(-c2ccccc2F)c2cc(Cl)ccc21,.,.,.,5%,.,.,.,.,.
Cn1c(-c2ccc(F)cc2)cnc1NCc1ccccc1F,-9%,-12%,28µM*,?,-9%[10.4 µM],2%,1%,3%,11%
O=C(CCSCc1cnn(-c2ccccc2)c1-n1cccc1)NCc1ccccc1F,.,.,.,15%,.,.,.,.,.
COc1ccc(OC)c(CNc2ncc(-c3cccc([N+](=O)[O-])c3)n2C)c1,-6%,-7%,28µM*,?,?,-3%,-6%,1%,4%
CCOc1cc(C(=O)NC(=S)Nn2cnnc2)cc(OCC)c1OCC,-1%,-14%,16µM*,4%,?,3%,2%,14%,-8%
CCOc1ccc(N2CSC3=C(C#N)C(c4ccco4)CC(=O)N3C2)cc1 (configuration not stated),4%,-29%,7.9µM*,2%,44%,-3%,?,?,?
O=c1c(CO)cc(CO)cc(CO)c1O,-5%,-5%,?,-9%,-4%[38.3 µM],-10%,-23%,-10%,-16%
COc1ccc(OC)c(C2CC(=O)N3CN(c4ccc(C)c(Cl)c4)CSC3=C2C#N)c1 (configuration not stated),-1%,-44%,5µM*,?,-7%[10.4 µM],6%,?,?,-27%
CCN1CCN(CCOCCOc2ccccc2-c2ccccc2)CC1,-1%,47%,18µM*,-1%,11%[10.4 µM],-9%,7%,-2%,2%
COc1cc(Cl)ccc1NC(=S)N(CCN1CCOCC1)C1CCN(C(C)=O)CC1,-1%,58%,18µM*,6%,-7%[10.4 µM],4%,6%,1%,5%
Cc1cccc(-c2nc(S(=O)(=O)c3ccccc3)c(N3CCN(c4ccccc4)CC3)o2)c1,.,.,.,4%,.,.,.,.,.
O/N=C1/CCc2nonc2/C1=N/O,3%,-18%,16µM*,9%,8.9µM*,8%,-8%,5%,-19%
Cc1cnn(C(=S)NCc2ccco2)c1,9%,-3%,16µM*,-2%,-3%[10.4 µM],3%,-6%,4%,11%
Cc1ccc(C)n1-c1c(C(=O)NCCCN2CCN(c3ccc(F)cc3)CC2)sc2ncccc12,.,.,.,21%,.,.,.,.,.
CCCn1c(=O)c(Cc2ccccc2)c(O)c2ccccc21,19%,-2%,-14%,1%,.,.,.,.,.
O=C(CSc1nc(O)cc(=O)n1-c1ccccc1)Nc1ccc2c3c(cccc13)CC2,?,-45%,-1%,-15%,.,.,.,.,.
COc1cc(NC(=O)C2CCN(C(=O)c3sc4nc[nH]c(=O)c4c3C)CC2)cc(OC)c1OC,.,.,.,3%,.,.,.,.,.
CCCC(=O)NC(c1ccc(C(C)C)cc1)c1ccc2cccnc2c1O (configuration not stated),?,-14%,?,?,.,.,.,.,.
O=C(c1ccccc1)c1ccccc1N1C(=O)C=CC1=O,-6%,-3%,16µM*,?,-7%[10.4 µM],7%,-10%,-19%,-21%
c1ccc(-c2ccccc2OCCOCCN2CCNCC2)cc1,0%,31%,20µM*,-5%,?,6%,-3%,3%,-16%
CC(=O)NNC(=O)c1sc(=S)n2c1[nH]c(=O)c1sccc12,0%,-21%,18µM*,-2%,-20%,3%,13%,?,-24%
Cc1nnc(C)n1/N=C/c1c(O)ccc2ccccc12,-1%,-28%,-17%,-7%,.,.,.,.,.
